This is a sample that favours compounds with a hit; in the whole collection about 2.4% have one here.
HSF1 inhib: HSF1 inhibition; 0.77% of 300,000 active; NIH3T3-HGL HSE-luciferase, MG132-induced, luminescence 8 h; stronger effect = lower value; activity change, negative = inhibition, % at 7.5 µM (by protocol); AID 2098;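 active means more than half of replicate wells show activity change below -50%, luminescence cut by over half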;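 further: luciferase reports HSF-1 transcriptional activity via heat shock element; 0% = median of DMSO wells and -100% = zero luminescence signal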
TLR4 MyD88 comp: inhibitors of human TLR4-MyD88 binding. HeLa CL3-4 TLR4/MyD88 BLA complementation, FRET ratio. inhibition, % at 8.4 µM. 0.18% of 200,000 active; in the data active means inhibition above about 25%;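 further: 0% = vehicle and 100% = reference inhibitor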
TLR9-MyD88 block: blocks human TLR9 binding to MyD88; CHO BLA complementation TLR9-MyD88, CCF4 FRET ratio; inhibition, % at 4.98 µM; 0.21% of 340,000 active; AID 504734;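 active means inhibition above the mean over all tested compounds plus 3 SD, cut at about 21% in these data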;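 further: 0% = DMSO only wells and 100% = clavulanate BLA inhibitor control wells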
HSF-1 act: increases HSF-1 driven luciferase reporter signal. NIH3T3-HGL HSF-1 luciferase reporter, MG132, 8 h; 100% = twice DMSO control signal. activation, % at 9 µM. 1.7% of 300,000 active;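 active means mean replicate activation of at least 50% with a set share of replicates each reaching 50%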;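 further: 0% = median of the neutral control wells and 100% = twice that signal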
NOD2-RIPK2 inh: inhibitors of human NOD2-RIPK2 interaction; O43353; CHO BLA complementation NOD2-RIPK2, CCF4 ratio; inhibition, % at 4.98 µM; 0.38% of 360,000 active; AID 624267; in the data active means inhibition above about 21%;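 further: 0% = vehicle only and 100% = reference blocker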
NOD2 RIPK2 conf: confirmation of human NOD2-RIPK2 interaction inhibitors | shares compounds with NOD2-RIPK2 inh | 70% of 1,200 active | inhibition, % at 4.98 µM | CHO cells, NOD2-RIPK2 BLA complementation, CCF4 FRET;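 active means mean inhibition across replicates above a set limit taken from the earlier primary screen, cut at about 21% in these data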;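 further: 0% = DMSO-only wells and the high end = clavulanate BLA-blocked wells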
BLA counter: hits BLA reporter in NOD2-RIPK2 inhibitor counterscreen; shares compounds with NOD2-RIPK2 inh; CHO BLA reporter, CCF4 FRET ratio; inhibition, % at 4.98 µM; 57% of 1,200 active;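 active means mean inhibition above the low-control mean inhibition plus three low-control SD, cut at about 11% in these data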;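 further: 0% = DMSO only wells and 100% = clavulanate high control wells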
Starred values were filed as active, the others as inactive; ? = inconclusive; · = no result shown.

SMILES	HSF1 inhib	TLR4 MyD88 comp	TLR9-MyD88 block	HSF-1 act	NOD2-RIPK2 inh	NOD2 RIPK2 conf	BLA counter
OCC[C@H]1C[C@@H](O)[C@H](O)[C@@]2(OCc3ccccc32)O1	·	·	-10	·	-12	·	·
CC1=C(C)CS(=O)N(S(=O)(=O)c2ccc(Cl)cc2)C1 (centres undefined)	17	0	9	8	37*	29*	3
N#CC1C(=O)c2ccccc2C1c1ccccc1 (centres undefined)	·	·	7	·	48*	-6	0
Cc1c(-c2ccc(OCc3ccccc3)cc2)nc2ccccc2c1C(=O)O	-4	·	4	-10	-8	·	·
Cc1cc(C(=O)Nc2nc(-c3ccccn3)cs2)ccc1[N+](=O)[O-]	-31	-16	2	-28	-4	·	·
Fc1ccc(C2=CC(c3ccco3)n3ncnc3N2)cc1 (centres undefined)	-2	-6	35*	-7	36*	3	12*
COC(=O)C12OCC34C(CC5C(C)=C(O)C(=O)CC5(C)C3C(O)C1O)OC(=O)C(OC(=O)C=C(C)C)C24 (centres undefined)	·	·	-10	·	28*	25*	-5
O=C(N/C(=C/c1ccccc1Cl)C(=O)N1CCCCC1)c1ccco1	2	·	0	-5	8	·	·
CCn1cc(/C=C(\NC(=O)c2ccc(OC)cc2)C(=O)N2CCN(C)CC2)c2ccccc21	4	·	-6	13	7	·	·
CN(C)CCN1C(=O)c2oc3ccccc3c(=O)c2C1c1ccc(F)cc1 (centres undefined)	6	3	4	19	3	·	·
CCOc1cc(/C=C2\COc3ccccc3C2=O)cc(Br)c1OCC(=O)N(C)C	18	·	4	50	26*	28*	-4
CCCCCCc1nc(C(N)=O)c2[nH]c(=O)n(-c3ccccc3F)c2n1	-1	·	13	3	2	·	·
C=CS(=O)(=O)c1ccc(Oc2ccc(S(=O)(=O)C=C)cc2)cc1	-93*	23	15	-92	36*	51*	17*
O=C(CCCCCn1c(=S)[nH]c2cc3c(cc2c1=O)OCO3)N1CCN(Cc2ccccc2)CC1	·	-9	-5	·	-2	·	·
C(#Cc1ccccc1)C[N+]1(CC#Cc2ccccc2)CCCCC1	-10	24	9	-13	-10	·	·
COc1cc(C=CC(=O)c2cc(OC)c(OC)c(OC)c2)cc(OC)c1OC	·	·	-5	·	0	·	·
Cc1ccccc1N1C(=O)CC(Sc2nnc(-c3ccccc3)o2)C1=O (centres undefined)	28	-7	-5	?	43*	34*	6
Cc1cc(C)c(S(=O)(=O)N(C)c2ccccc2)c(C)c1	5	15	-6	-1	34*	-4	-2
O=C(NC1CCCCC1)C(c1ccnc2ccccc12)n1c(=O)c(-c2ccco2)nc2ccccc21 (centres undefined)	·	·	·	·	-5	·	·
C=CCn1c(SCC(=O)Nc2ccc(S(N)(=O)=O)cc2)nnc1-c1cnccn1	-1	·	-13	13	-12	·	·
O=c1sc(/C=N/Nc2ccccc2)c(Cl)n1Cc1ccccc1	119	-8	-7	149*	29*	5	1
CCOC(=O)c1sc2nc(-c3ccccc3)ccc2c1N	-11	15	12	9	23*	48*	59*
COC(=O)CCS(=O)(=O)c1nc(-c2ccccc2)cc(C(F)(F)F)n1	-94*	15	19	-94	44*	59*	13*
O=C(N/N=C/c1c(O)n(-c2ccc(Cl)cn2)c(=O)c2ccccc12)C1CC1	-3	-5	3	-14	4	·	·
O=C(Nc1ccc2c(c1)OCCO2)C(c1ccccc1)n1c(=O)c(-c2cc3ccccc3[nH]2)nc2ccccc21 (centres undefined)	·	·	·	·	48*	41*	64*
SMILES	HSF1 inhib	TLR4 MyD88 comp	TLR9-MyD88 block	HSF-1 act	NOD2-RIPK2 inh	NOD2 RIPK2 conf	BLA counter
Cc1cccc(NS(=O)(=O)c2ccc(-c3cnc(C4CC4)o3)cc2)c1C	-36	·	2	-40	26*	14	-1
CC(C)(Oc1ccc(Cl)cc1)C(=O)Nc1ccc2oc(=O)ccc2c1	7	·	-11	-7	2	·	·
CC(=O)c1cccc(NC(=O)N2CCCC2C(=O)Nc2c(C)cccc2C)c1 (centres undefined)	-7	-1	2	13	1	·	·
Cc1ccc(-c2noc(CC(=O)c3ccc([N+](=O)[O-])cc3)n2)cc1	-1	·	1	-1	-1	·	·
Cc1cccc(NC(=O)CSCC(=O)Nc2cc(S(=O)(=O)N3CCOCC3)ccc2OC(C)C)c1	4	·	-1	11	21*	4	-4
Cc1cc(NC(=O)CSc2nnc(-c3ccccc3Cl)o2)no1	11	·	3	47	47*	-3	-1
CN(CC(=O)Nc1ccccc1Br)C(=O)COc1cccc2c1OC(C)(C)C2	-1	·	-7	12	4	·	·
CC(=O)c1cccc(NC(=O)C(C)OC(=O)CN2C(=O)NC(C)(C)C2=O)c1 (centres undefined)	·	·	4	·	5	·	·
CC(C)(C)c1ccc(O)c(/C=N\O)c1	4	-20	9	14	-4	·	·
COCCCNC(=O)CSc1c2c(nc3ccc(Cl)cc13)CCCC2	37	1	0	40	-5	·	·
CCOC(=O)C1=C(N)n2c(s/c(=C\c3cccs3)c2=O)=C(C(=O)OCC)C1c1cccs1 (centres undefined)	1	-3	1	5	27*	11	4
Cn1c(=O)c(/C=C/c2ccccc2)nc2ccccc21	17	2	-5	45	-12	·	·
O=C1/C(=C\c2ccccc2)CN(C(=O)CCN2CCCCC2)C/C1=C/c1ccccc1	10	·	12	10	36*	55*	1
COC(=O)c1ccc(OC(=O)c2ccncc2)cc1O	9	·	-3	21	4	·	·
COc1ccc(/C=N/NC(=O)c2ccc(NC(C)=O)cc2)cc1COc1ccc(F)cc1F	-19	·	30*	-27	25*	6	8
CC(C)C(=O)N1CCN(c2ccc(NC(=O)c3ccc([N+](=O)[O-])o3)cc2Cl)CC1	·	17	6	·	26*	23*	8
NC(CCc1ccccc1)c1csc(Nc2nncc3ccccc23)n1 (centres undefined)	·	·	·	·	24*	8	8
O=C(NC1CCCCC1)C(c1ccccc1F)n1c(=O)c(-c2cc3ccccc3[nH]2)nc2ccccc21 (centres undefined)	·	·	·	·	45*	42*	66*
COc1ccc(S(=O)(=O)N2CCC3CC2c2cc(-c4ccc5c(c4)OCO5)ccc23)cc1 (centres undefined)	·	·	·	·	6	·	·
Cc1cccc(NC(=O)CNC(=O)c2ccc3c(c2)OCO3)n1	-2	·	-1	0	38*	-6	2
C=CCn1c(-c2oc3nc(-c4ccccc4)cc(-c4ccccc4)c3c2N)n[nH]c1=S	4	8	1	-9	34*	87*	88*
Cc1nn(-c2ccccc2)c2c1P(=O)(O)/C(=C1\N(C)c3ccccc3C1(C)C)C=N2	-3	17	8	25	24*	16	19*
COC(=O)CNC(=O)Cn1ccc2ccccc2c1=O	-26	11	4	-39	-12	·	·

Screening results (PubChem BioAssay)
